This is a sample that favours compounds with a hit; in the whole collection about 2.4% have one here.
Pol kappa inh – qHTS for Inhibitors of Polymerase Kappa; Potency, µM (highest dose often 107 µM), hits mostly inhibitors; hit rate 0.53% among 400,000; purified Pol kappa, fluorescent DNA synthesis assay, 10 min; AID 588579, 2011
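Here, compound and 10 nM enzyme are combined for 15 min at room temperature; adding 50 nM substrate (final) starts DNA synthesis, tracked by fluorescence at 0 and 10 min against buffer-only wells.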
Pol beta inh – qHTS Assay for Inhibitors of DNA Polymerase Beta; Potency, µM (highest dose often 114 µM), hits mostly inhibitors; Pol beta primer extension/strand displacement, fluorescence kinetic; P06746; hit rate 1.3% among 340,000
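Reaction started by 50 nM substrate onto compound-treated Pol beta (10 nM, 15 min preincubation, room temperature); plates read at 0 min and 10 min. Normalized concentration-effect data fitted by four-parameter Hill equation.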
Pol eta inh-1 – qHTS for Inhibitors of Polymerase Eta | Potency, µM (highest dose often 114 µM), most hits filed as inhibitors | AID 588591, 2011 | hit rate 1.2% among 390,000 | DNA polymerase eta (Homo sapiens), Q9Y253 | recombinant Pol eta, fluorescent DNA replication assay
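Fluorescent replication assay: 50 nM final substrate added after a 15 min room-temperature compound preincubation with 10 nM enzyme. Signal taken at 0 min and again at 10 min.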
GLS inh – qHTS for Inhibitors of Glutaminase (GLS). hit rate 0.21% among 410,000. GLS enzymatic activity, qHTS titration. Potency, µM (highest dose often 45.5 µM), actives largely listed as inhibitors. AID 624170, 2012
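Read-out is an Amplex red fluorescence increase coupled through glutamate oxidase and HRP, measured before and after 30 min room-temperature incubation. hKGA is in 45 mM KH2PO4 (pH 8.2) with 0.02% Tween-20; glutamine added as 1mM solution.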
APEX1 inh – qHTS Assay for Inhibitors of the Human Apurinic/apyrimidinic Endonuclease 1 (APE1); hit rate 0.35% among 350,000; recombinant APE1, TAMRA/BHQ-2 abasic DNA cleavage fluorescence; Potency, µM (series often up to 65.8 µM), actives largely listed as inhibitors; DNA repair nuclease/redox regulator APEX1 (Homo sapiens), P27695; further: nearly all actives have a fitted effect of over 55% in size
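Endonuclease cleavage of a quenched abasic-site DNA duplex (50 nM) by APE1 (0.75 nM) was tracked by TAMRA dequenching. Compounds were preincubated with enzyme 15 min at room temperature; data normalized to buffer-only and DMSO wells plus NSC13755 control.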
Pol iota inh – qHTS for Inhibitors of Polymerase Iota; Potency, µM (series often up to 115 µM), usual class: inhibitors; Pol iota fluorescent replication assay, 10 min; AID 588590, 2011; DNA polymerase iota (Homo sapiens), Q9UNA4; hit rate 1% among 390,000
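Fluorescent replication assay read twice, at 0 min and 10 min after adding 50 nM (final) substrate. Enzyme (10 nM) and compounds were first incubated 15 min at room temperature; enzyme-free buffer wells were negative controls.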
TbPGK inh – qHTS for inhibitors of Phosphogylcerate Kinase: Hit Validation Screen | shares compounds with Pol kappa inh | TbPGK coupled GAPDH assay, Kinase-Glo luminescence | Potency, µM (titrated, usually from 57.5 µM), hits mostly inhibitors | hit rate 79% among 500; further: nearly all actives have a fitted effect of over 65% in size
Pol iota confirm – qHTS for Inhibitors of Polymerase Iota: Confirmatory Assay for Cherry-picked Compounds. shares compounds with Pol kappa inh. Pol iota primer extension, TAMRA/BHQ fluorescence. Potency, µM, most hits filed as inhibitors. hit rate 77% among 1,500. AID 720496, 2013
Pol eta inh-2 – qHTS for Inhibitors of Polymerase Eta: Confirmatory Assay for Cherry-picked Compounds; AID 720502, 2013; Potency, µM, usual class: inhibitors; shares compounds with Pol eta inh-1; Pol eta primer extension, TAMRA/BHQ fluorescence, 10 min; hit rate 64% among 2,600
Hits are given with their value; [ ] = another dose, or the depositor's remark. The call rests on the fitted dose curve; in most records, active means well fitted curve in the direction sought with a large enough effect; inconclusive means small, poorly fitted or top-dose-only effect, or another doubt; inactive means no such curve, though single readings can be large; an effect the other way counts as inactive or inconclusive.

Cc1cc(=O)oc2cc(NC(=O)COc3ccccc3[N+](=O)[O-])ccc12 was read as Pol kappa inh inactive, Pol eta inh-1 inconclusive, GLS inh inactive, APEX1 inh inactive, Pol iota inh inconclusive and Pol iota confirm inconclusive.
Screening O=C1CCN(CCc2ccccc2)CCN1[C@H](COc1ccccc1)Cc1ccccc1 returned Pol kappa inh inactive, Pol beta inh inactive, Pol eta inh-1 inactive, GLS inh inactive, APEX1 inh inactive and Pol iota inh inactive.
For CCCCCCc1cc2cc(-c3nnc(-c4cc(OC)c(OC)c(OC)c4)o3)c(=O)oc2cc1O the results were Pol kappa inh inactive, Pol beta inh inactive, Pol eta inh-1 inconclusive, GLS inh inactive, APEX1 inh inactive and Pol iota inh inactive.
`Cn1ccsc1=NC(=O)c1ccc([N+](=O)[O-])o1` gave Pol kappa inh inconclusive, Pol beta inh inactive, Pol eta inh-1 39.8µM, GLS inh inconclusive, APEX1 inh inactive, Pol iota inh 25.1µM, Pol iota confirm 33.6 and Pol eta inh-2 42.6.
Screening NCc1ccccc1CC(=O)N[C@@H]1C(=O)N2C(C(=O)O)=C(CSc3nnnn3CC(=O)O)CS[C@@H]12 returned Pol kappa inh inactive[19.4 µM] and GLS inh inactive.
Screening CCOC(=O)c1nn2c(C(F)(F)F)cc(-c3ccc(C)cc3)nc2c1Cl returned Pol kappa inh inactive, Pol beta inh inactive, Pol eta inh-1 inactive, GLS inh inactive and Pol iota inh inactive.
CN(C)S(=O)(=O)c1cc(NC(=O)COC(=O)/C=C/c2ccco2)ccc1Cl was read as Pol kappa inh 31.6µM, Pol beta inh inconclusive, Pol eta inh-1 25.1µM, GLS inh inactive, APEX1 inh inconclusive, Pol iota inh inconclusive, TbPGK inh inactive and Pol eta inh-2 67.5.
`C=C(C)C(=O)Nc1cccc(C2=NOC3(C2)C[C@H](C(N)=O)N(C(=O)c2ccccc2C(=O)c2ccccc2)C3)c1` (stereo partly specified) gave Pol kappa inh inconclusive, Pol beta inh 8.9µM, Pol eta inh-1 5.6µM, GLS inh 14µM, APEX1 inh inconclusive, Pol iota inh 45µM, Pol iota confirm 47 and Pol eta inh-2 19.
C=C(C)C(=O)Nc1cccc(C2=NOC3(C2)C[C@@H](C(N)=O)N(C(=O)CC(c2ccccc2)c2ccccc2)C3)c1 (stereo partly specified) was read as Pol kappa inh 35µM, Pol beta inh 13µM, Pol eta inh-1 4µM, GLS inh 11µM, APEX1 inh inconclusive, Pol iota inh inconclusive, TbPGK inh 3.3µM, Pol iota confirm 75 and Pol eta inh-2 30.
